Test results as given in PubChem BioAssay (NCI).
About 83,000 compounds went through this panel and 20% of them were active in at least one assay; those are over-represented in the sample as a whole.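 In brief: 96-well plates, 48 h treatment, single concentration, percent growth endpoint.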 Active and inactive are the calls of the source. The calls were made as follows: active = growth percent below 10; inactive = the rest.

What was measured:
Assay in all cases: NCI-60 one-dose screen, 48 h (100 = growth as untreated, 0 = no growth, -100 = all killed)
Conditions in all cases: 10 µM unless noted
[1] = system: SK-MEL-2 melanoma
[2] = system: EKVX NSCLC
[3] = system: SN12C renal
[4] = system: UO-31 renal
[5] = system: TK-10 renal
[6] = system: ACHN renal
[7] = system: CAKI-1 renal
[8] = system: A498 renal
[9] = system: CCRF-CEM leukemia
[10] = system: MOLT-4 leukemia

Measured: growth

CCN(CC)CC(C)Nc1ccc(C)c2sc3ccccc3c(=O)c12 (stereo not given)
inactive: [1] 116% | [2] 81.8% | [3] 49.6% | [4] 19.5% | [5] 68.1% | [6] 37.8% | [7] 39.3% | [8] 60.1% | [9] 34.4% | [10] 24.6%

COC(=O)c1cc(O)c2c(c1C(=O)OC)C[C@H]1[C@@H]3CC=C4C[C@@H](O)CC[C@]4(C)[C@H]3CC[C@]21C
inactive: [1] 78.7% | [2] 55% | [3] 71.3% | [4] 39.9% | [5] 55% | [6] 39.9% | [7] 26.2% | [8] 49.8% | [9] 37.8% | [10] 35.6%

Cn1cc(-c2noc(C(=O)c3cn(C)c4ncccc34)n2)c2ccccc21
inactive: [1] 107% | [2] 60.6% | [3] 95% | [4] 75.9% | [5] 26.5% | [6] 98.6% | [7] 86.2% | [8] 69.9% | [9] 98.1% | [10] 95.6%

C=C(C)[C@@H]1CC[C@]2(C(=O)NCCNCCNCCN)CC[C@]3(C)[C@H](CC[C@@H]4[C@@]5(C)CC[C@H](O)C(C)(C)[C@@H]5CC[C@]43C)[C@@H]12
active: [1] -65.4% [100 µM] | [2] -11.4% [100 µM] | [3] -53.7% [100 µM] | [4] -100% [100 µM] | [5] -67.3% [100 µM] | [6] -100% [100 µM] | [7] -93.6% [100 µM] | [8] -32.6% [100 µM] | [9] 5.18% [100 µM] | [10] 1.18% [100 µM]

CCCCOC(=O)c1cccc([N+](=O)[O-])c1
active: [9] 1.56%
inactive: [1] 113% | [2] 93.4% | [3] 108% | [4] 94.7% | [5] 111% | [6] 112% | [7] 105% | [8] 94.7% | [10] 122%

COc1cc(NN=C(c2ccc(O)cc2)c2ccc(O)cc2)c([N+](=O)[O-])cc1[N+](=O)[O-]
inactive: [2] 108% | [3] 90.5% | [5] 93.5% | [6] 42.4% | [7] 97% | [8] 125% | [9] 103% | [10] 94.6%
active: [1] -70.2% | [4] -66.4%

O=[N+]([O-])c1cc([N+](=O)[O-])c(NN=C(c2ccc(O)cc2)c2ccc(O)cc2)cc1Cl
inactive: [2] 38.8% | [7] 42.3% | [8] 73.4% | [9] 82.1% | [10] 53.4%
active: [1] -94% | [3] -78.6% | [4] -98.4% | [5] -57% | [6] -62.7%

Cn1cc(-c2nnc(-c3cn(C)c4ncc(Br)cc34)o2)c2ccccc21
inactive: [1] 99.1% | [2] 74.1% | [3] 88.2% | [4] 61.4% | [5] 114% | [6] 81.4% | [7] 45% | [8] 86.4% | [9] 102% | [10] 93.6%

CCOC(=O)COc1c(C)cc(SSc2cc(C)c(OCC(=O)OCC)c(C)c2)cc1C
inactive: [1] 100% | [2] 107% | [3] 102% | [4] 82.4% | [5] 87.5% | [6] 107% | [7] 106% | [8] 99.8% | [9] 82.5% | [10] 82.5%

CCNc1cc2c(cc1Br)-c1ccccc1C2=O
inactive: [1] 98% | [2] 71.5% | [3] 94.5% | [4] 55.1% | [5] 104% | [6] 98.2% | [7] 74.5% | [8] 93.4% | [9] 97.2% | [10] 98.3%

CC[C@]12C=CCN3CC[C@@]4(c5ccc(OC)cc5N(C)[C@H]4[C@@](O)(C(=O)OC)[C@@H]1OC(=O)CCC(=O)N[C@H](Cc1c[nH]c4ccccc14)C(=O)OC)[C@@H]32
active: [1] -48.8% [100 µM] | [2] -58.7% [100 µM] | [3] -68.7% [100 µM] | [4] -55.5% [100 µM] | [5] -38.7% [100 µM] | [6] -64.7% [100 µM] | [7] -71% [100 µM] | [8] -49.9% [100 µM] | [9] 7.07% [100 µM] | [10] -12.4% [100 µM]
